SMN2 splice enh = SMN2 splice variant enhancement | hit rate 2.8% among 210,000 | Potency, µM (series often up to 46.1 µM), inactives show at the highest dose activity change, positive = activation, most hits filed as activators | HEK293 SMN2-luciferase splicing reporter, luminescence, 30-36 h; further: % of control where 0% means no effect; nearly all actives have a fitted effect of over 55% in size
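HEK293 cells carry an SMN2 […]–luciferase reporter in which exon 7 inclusion puts luciferase in frame. Cells were plated 10-12 h before compound addition, then incubated 30-36 h at 37C. ONE-Glo luminescence was read; sodium butyrate at 4.5 mM final served as control.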
NPC1 promoter act = activators of NPC1 promoter | AID 485313 | Huh7 NPC1 promoter luciferase reporter, 24 h | hit rate 2.4% among 320,000 | Potency, µM (series often up to 9.22 µM), without a hit: top-dose activation, usual class: activators; further: % of control where 0% means no effect; nearly all actives have a fitted effect of over 60% in size
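NPC1 promoter–luciferase Huh7 cells; 24 h compound; luminescence.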
FLuc counter = counter-screen for miR-21 project: firefly luciferase inhibitors or activators | hit rate 6.9% among 360,000 | P08659 | purified FLuc, Km substrates, luminescence inhibition | Potency, µM (titrated, usually from 57.5 µM), without a hit: at the top dose activity change, negative = inhibition, usual class: inhibitors;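 further: plate controls were vehicle for no effect and reference inhibitor for full effect; nearly all actives have a fitted effect of over 55% in size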
Target sequence (P08659 whole entry, looked up): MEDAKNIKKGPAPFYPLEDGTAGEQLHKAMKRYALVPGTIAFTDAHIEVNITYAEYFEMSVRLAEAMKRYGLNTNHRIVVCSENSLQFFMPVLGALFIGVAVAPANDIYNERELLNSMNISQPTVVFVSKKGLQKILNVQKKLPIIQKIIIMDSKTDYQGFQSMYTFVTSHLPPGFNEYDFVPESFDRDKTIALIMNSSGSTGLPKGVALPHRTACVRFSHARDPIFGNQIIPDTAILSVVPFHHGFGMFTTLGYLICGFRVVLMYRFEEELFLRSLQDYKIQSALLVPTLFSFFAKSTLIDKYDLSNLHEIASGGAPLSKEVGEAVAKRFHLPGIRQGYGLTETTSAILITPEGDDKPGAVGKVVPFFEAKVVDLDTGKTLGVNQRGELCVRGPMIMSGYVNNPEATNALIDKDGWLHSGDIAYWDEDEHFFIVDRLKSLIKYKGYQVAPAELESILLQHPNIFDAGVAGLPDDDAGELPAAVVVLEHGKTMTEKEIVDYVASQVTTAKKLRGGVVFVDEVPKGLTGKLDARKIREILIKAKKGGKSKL
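Biochemical qHTS of compounds, final roughly 60 µM downward over six points, against 10 nM purified firefly luciferase using Km concentrations of substrates (10 uM D-luciferin, 10 uM ATP) in Tris acetate pH 7.5 buffer; luminescence output.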
uPA generation = cell surface uPA generation inhibition; cell surface uPA generation assay, qHTS; Potency, µM (titrated, usually from 38.3 µM), for inactives: top-dose activity change, negative = inhibition, hits mostly inhibitors; hit rate 0.31% among 330,000; active means well fitted inhibition curve with a large enough effect; inconclusive means small, poorly fitted or top-dose-only effect; inactive means no such curve, though single readings can be large or run the other way; tested in mouse RAW 264.7 cells; further: on the % scale 0 is the no-effect control and ±100 the full control effect; nearly all actives have a fitted effect of over 55% in size
Rab9 prom act = activates the Rab9 promoter; Huh7 Rab9 promoter-luciferase reporter, luminescence, 24 h; Potency, µM (top dose mostly 9.22 µM), without a hit: at the top dose activation, negative = inhibition, most hits filed as activators; hit rate 2.8% among 320,000; AID 485297; further: % of control where 0% means no effect; nearly all actives have a fitted effect of over 60% in size
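Promoter activation is measured as luciferase luminescence in Huh7 cells stably transfected with a Rab9 promoter–luciferase construct, following 24 h compound exposure at 37 °C and 10 min reagent incubation at ambient temperature.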
ELG1 genotox = induces genotoxicity in HEK293T cells with luciferase-tagged ELG1 | HEK293T ELG1-luciferase reporter, luminescence, 16 h | AID 504466 | Potency, µM (doses to about 46 µM), for the others: top-dose activity change, positive = activation, actives largely listed as activators | hit rate 1.3% among 330,000; further: % of control where 0% means no effect; nearly all actives have a fitted effect of over 60% in size
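Cells (2,000/well) expressing the ELG1-luciferase fusion are dosed by pin tool and kept 16 hr at 37 °C, 5% CO2. Signal comes from ONE-Glo luciferase reagent after 30 min at room temperature.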
* = called active by the depositor; ? = inconclusive; · = no result given; [ ] = another dose, or the depositor's remark. Rows were chosen to be rich in hits. Some 7.3% of all compounds tested hit in one or more screens of this group. Unless noted, the call rests on the fitted dose curve; in most records, active means well fitted curve in the direction sought with a large enough effect; inconclusive means small, poorly fitted or top-dose-only effect, or another doubt; inactive means no such curve, though single readings can be large; an effect the other way counts as inactive or inconclusive. Potency means the concentration at half of the fitted maximal effect.

SMILES | SMN2 splice enh | NPC1 promoter act | FLuc counter | uPA generation | Rab9 prom act | ELG1 genotox
CCCCn1c(N)c(N(Cc2ccccc2OC)C(=O)c2cc(CC)c(C)s2)c(=O)[nH]c1=O | · | -5% | -3% | 1% | -2% | -4%
O=C(NCCSCc1ccco1)Nc1ccc(Cl)cc1 | ? | · | 11µM* | -17% | · | ·
N#Cc1cc2c(nc1SCC(=O)Nc1sc3c(c1C#N)CCC3)CCCCCC2 | -26% | 1% | -1% | -4% | 3% | 0%
O=c1c2ccccc2sn1-c1ccccc1 | 6% | 10% | 7.6µM* | -6% | 25% | 17%
CC(C)Oc1ccc(S(=O)(=O)N2CCOCC2)cc1NC(=O)C1CCCCC1 | · | 1% | · | 12% | -3% | 0%
O=C(O)C(=Cc1ccnc2ccccc12)C(=O)O | -5%[9.22 µM] | · | · | · | · | ·
Nc1c(Cl)cc(C2=NCCn3c2c2ccc([N+](=O)[O-])cc2[n+]3[O-])cc1Cl | · | -8% | 0% | 4µM* | -1% | -1%
CCn1nc(C)c(/C=N/NC(=O)c2ccoc2C)c1C | ? | 1.6µM* | 12µM* | -9% | ? | ?
Cc1cccc(/C(N)=N/OC(=O)CCCc2ccccc2)c1 | · | 13% | 9.5µM* | -1% | 9% | ?
CCc1ccc(NC(=O)c2ccc3c(=O)n4c(nc3c2)CCCCC4)cc1 | · | 19% | 17µM* | 4% | 0% | -8%
COc1cc(/C=N/O)ccc1OCc1ccc(C(=O)O)cc1 | 0.4µM* | ? | 0.054µM* | -7% | 0.089µM* | ?
CCOC(=O)c1c(C)c(C(=O)NCCc2ccc(OC)cc2)c(C)n1C | 9% | · | -1% | · | · | ·
Cc1ccc(/C=C(\C#N)C(=O)Nc2cccc(C)n2)cc1 | · | 4% | 2.4µM* | 3% | -2% | -3%
O=c1cc(CSc2n[nH]c(-c3ccccc3)n2)[nH]c2ccccc12 | · | · | -16% | · | · | ·
COC(=O)N1C(c2ccccc2)=Cc2ccccc2C1C1(C(=O)OC)CCCC1=O (configuration not stated) | 9% | · | · | · | · | ·
C=CCNC(=O)c1ccc(-c2nc(-c3ccc(Cl)cc3Cl)cs2)cc1 | 4.5µM* | 5% | -5% | 1% | 8% | 2%
O=C(OCC(=O)N1CCN(C(=O)c2ccco2)CC1)c1cc(-c2ccccc2)nc2ccccc12 | 1% | -2% | 15µM* | 0% | 8% | -12%
Cc1nc(/N=C(\N)Nc2ccccc2)nc2ccccc12 | 24% | ? | 12µM* | · | 25% | 3%
Cc1nn(-c2nc3ccccc3[nH]2)c(N)c1-c1ccc(Cl)cc1 | ? | ? | 8.5µM* | -11% | 3.5µM* | 8%
O=C(c1cc(-c2ccc(Cl)cc2Cl)on1)N1CCCC1 | · | 0.89µM* | 0.43µM* | -1% | 1µM* | 2.9µM*
COc1ccc(CNC(=O)C2CCN(c3nnc(-n4c(C)ccc4C)s3)CC2)c(OC)c1 | 7% | · | -2% | · | · | ·
Cc1ccc(NC(=O)O/N=C/c2ccc(N(C)C)cc2)cc1 | · | ? | 12µM* | 6% | 26% | 15%
Cc1ccc(C(=O)Nc2ccccc2C(=O)O)cc1S(=O)(=O)N1CCCCCC1 | ? | · | 0.95µM* | · | · | ·
COCCn1c(C)cc(C(=O)CN2C(=O)NC3(CCCCCC3)C2=O)c1C | · | 2.5µM* | 11µM* | 2% | 2µM* | ?
O=C(Nc1cccnc1)c1ccc(-c2ccc(Cl)cc2)o1 | 2% | ? | 6µM* | 2% | ? | 9%
SMILES | SMN2 splice enh | NPC1 promoter act | FLuc counter | uPA generation | Rab9 prom act | ELG1 genotox
O=c1[nH]c(-c2ccccn2)cc2ccccc12 | 16µM* | ? | 17µM* | -5% | ? | ?
Cc1ccc(-n2nc(C)c3c(C)c(CCC(=O)NCC4CCCO4)c(=O)n(C)c32)cc1 (configuration not stated) | · | -3% | -1% | 3% | -12% | -13%
CCOc1ccc2nc(/N=C/c3c(C)[nH]n(-c4ccccc4)c3=O)sc2c1 | 22µM* | ? | 6.7µM* | -5% | ? | ?
Cc1cccc(-c2c3c(=O)n(C)c(=O)n(C)c3cn2C(C)C)c1 | 30% | 1% | 1% | · | -7% | 1%
c1ccc(-c2csc(N3CCCCCC3)n2)cc1 | ? | 10% | 15µM* | 3% | 19% | 18µM*
COc1cccc(NC(=O)Nc2nc(-c3ccc(OC)c(OC)c3)cs2)c1 | · | -15% | ? | -15% | -7% | -26%
CCCCCCCCCCCCCCCCCC(=O)OC(CC(=O)O)C[N+](C)(C)C (configuration not stated) | -12% | 2%[46.1 µM] | · | · | -9%[46.1 µM] | ·
COc1ccc(Br)cc1CNC(=O)Cn1c(=O)c2cccn2c2ccc(F)cc21 | · | · | -6% | · | · | ·
CC(C)[C@@H](CC(=O)N[C@@H]1CCNC[C@H]1C(=O)N[C@H](CC(=O)N[C@@H](CCC(=O)O)CC(=O)O)Cc1c[nH]c2ccccc12)NC(=O)C[C@H](CO)NC(=O)[C@@H]1CNCC[C@H]1N | 10% | · | · | · | · | ·
CCOCc1nnc(NC(=O)c2ccc3c(c2)OCO3)s1 | · | · | · | 4% | · | ·
O=C(Nc1nccs1)c1ccc2c(=O)n3c(nc2c1)CCCCC3 | · | 2.8µM* | 11µM* | -4% | 3.2µM* | 14%
Cc1ccc(N2CC(NC(=O)c3ccc(S(=O)(=O)N(C)C)cc3)CC2=O)cc1C (configuration not stated) | · | · | -5% | · | · | ·
NC(C(=O)O)c1cccc(O)c1 (configuration not stated) | -10% | · | · | · | · | ·
COc1ccc(C(=O)NCCc2csc(-c3ccc(Cl)cc3)n2)cc1 | · | · | 12µM* | · | · | ·
COc1ccc2oc(=O)c(C(=O)NCCc3c(C)[nH]c4ccc(Br)cc34)cc2c1 | 1% | · | -1% | · | · | ·
Cc1ccc2nc(-c3ccc(SCC(=O)Nc4nnc(C)s4)nc3)[nH]c2c1 | 14µM* | 2.5µM* | 0.6µM* | -21% | 2.8µM* | ?
O=[N+]([O-])c1ccc(-c2csc(N3CCCCCC3)n2)cc1 | · | ? | 12µM* | 3% | ? | 14%
Nc1ccc2nn(-c3ccc(F)cc3)nc2c1 | · | 0.89µM* | 4.3µM* | ? | 1.4µM* | 3.3µM*
Cc1cccc(-n2c(SCC(=O)Nc3ncc(Cl)cc3Cl)nc3ccccc32)c1 | -7% | -6% | 1% | -15% | 9% | -7%
CCc1ccccc1NC(=O)CN1C(=O)c2cccnc2Sc2ccccc21 | · | · | -12% | · | · | ·
O=C(N/N=C/c1cccc(OC(=O)c2ccccc2Cl)c1)c1cccnc1 | · | 24% | 24µM* | -2% | 10% | 18%
NS(=O)(=O)c1ccc(NC(=O)COC(=O)C23CC4CC(CC(C4)C2)C3)cc1 | -11% | -1% | -3% | 5% | 0% | 1%
O=C(c1ccc(Cl)cc1)C(CN1CCCC1)c1ccccc1 (configuration not stated) | · | -18% | -1% | 5µM* | -3% | -16%
COc1ccc(CC(=O)Nc2nc(C)cs2)cc1 | 5% | 6% | -8% | 4% | 7% | 5%
